High-throughput results as filed in PubChem.
A selection: hits, their analogues and other compounds. The true share with any hit is near 3.6%.
D1 ag: activates the human D1 dopamine receptor; activation, % at 2 µM; actives 1% (n = 360,000); HEK293 T-REx D1 cells, calcium flux, agonist mode; AID 504660; P21728; also: 0% is about no effect
Target sequence (P21728 whole entry, looked up): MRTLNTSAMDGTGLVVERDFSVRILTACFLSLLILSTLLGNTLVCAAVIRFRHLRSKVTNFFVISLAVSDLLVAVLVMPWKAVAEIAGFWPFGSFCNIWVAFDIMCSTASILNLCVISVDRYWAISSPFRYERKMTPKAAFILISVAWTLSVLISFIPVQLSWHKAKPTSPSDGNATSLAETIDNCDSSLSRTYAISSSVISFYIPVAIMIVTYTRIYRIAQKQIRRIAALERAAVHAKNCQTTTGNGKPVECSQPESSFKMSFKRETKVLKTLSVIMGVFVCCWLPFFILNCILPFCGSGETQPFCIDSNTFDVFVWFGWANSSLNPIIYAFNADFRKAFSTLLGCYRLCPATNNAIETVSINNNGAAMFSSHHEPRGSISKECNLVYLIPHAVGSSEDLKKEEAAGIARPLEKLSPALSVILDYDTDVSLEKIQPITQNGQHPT
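Inducible HEK293 T-REx D1 cells, force-coupled to calcium signalling, were plated at 4000 cells/well with tetracycline and held overnight at 30 C. After no-wash calcium dye loading, compound-evoked calcium rise over 180 s flagged agonists.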
TRHR agonist: agonists of human TRH receptor | P34981 | TRHR cells, calcium flux fluo-8, FDSS agonist mode | activation, % at 2 µM | actives 0.18% (n = 360,000) | AID 493084; also: 0% is about no effect
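Steps: seed TRHR cells overnight; add fluo-8 no-wash Ca dye, RT 30 min–1.5 h; record 10 s baseline; pin-transfer compounds; monitor fluorescence 1 cycle/s for the agonist window. Calcium increases flag candidate agonists.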
D1 potentiator: potentiators of human D1 dopamine receptor; P21728; HEK293 TREx D1 cells, calcium flux, dopamine EC20 potentiation; potentiation, % at 10 µM; actives 0.036% (n = 360,000); AID 504651; in the data active = potentiation above about 30%; also: 0% is about no effect
LDHA block: inhibitors of human lactate dehydrogenase A | purified LDHA, NADH/diaphorase-resazurin fluorescence; hits give low values | activity change, % (values are at about 110 or 230 µM) | actives 0.15% (n = 480,000) | AID 1347041; in the data active = activity change below about -30%;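 also: plate controls were DMSO wells for no effect and wells without enzyme for full effect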
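LDH5 2 nM; NADH 0.06 mM, pyruvate 0.2 mM; 200 mM Tris pH 7.4, EDTA, Tween-20; 5 min RT. Detection: diaphorase 0.133 mg/mL + resazurin 37 µM, fluorescence ex540/em590 at 0 and 20 min; normalized to enzyme-free and DMSO wells.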
TRHR enhancer: allosterically enhances the human TRH receptor. P34981. TRHR cells, fluo-8 calcium fluorescence, EC20 TRH enhancement. enhancement, % at 2 µM. actives 0.66% (n = 360,000). AID 493056; in the data active = enhancement above about 30%; also: 0% is about no effect
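TRHR-expressing cells loaded with fluo-8 calcium dye were read kinetically (ex 480/em 530) during compound addition, then stimulated with an EC20 of TRH (10 nM final). Enhancement of the Gq-mediated intracellular calcium response was scored.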
D1 antag: blocks dopamine activation of the human D1 receptor; P21728; HEK293 TREx D1 cells, calcium flux, dopamine EC80; hits give low values; activity change, negative = inhibition, % at 10 µM; actives 3.2% (n = 360,000); AID 504652; in the data active = activity change below about -30%; also: % is scaled to controls: 0 for no effect and ±100 for the full control effect
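Using tetracycline-induced force-coupled D1 Hek293 cells and a calcium dye, signals were followed for 180 s after compound, then for 180 s after EC80 dopamine, to detect inhibitors.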
* marks the source's active call; other numbers are inactive results; / = not tested or not shown. Rule as the data show it, unless noted: active = activation above about 30%; inactive = the rest.

SMILES | D1 ag | TRHR agonist | D1 potentiator | LDHA block | TRHR enhancer | D1 antag
NCCCC[C@@H]1NC(=O)[C@H](CCC(=O)O)NC(=O)c2cc([N+](=O)[O-])cc(I)c2SC[C@@H](C(=O)NCC(N)=O)NC1=O | -1 | 0 | -5 | 5 | 10 | -44*
CCOc1ccc(C2C(C#N)=C(N)SC(N)=C2C#N)cc1OC | 40* | 16 | -2 | / | 1 | -11
Cc1ccc2[nH]c(=O)c(CN(Cc3ccccc3)Cc3nnnn3Cc3ccccc3)cc2c1 | / | / | / | 2 | / | /
Cc1ccc(C)c(N2CCN(C(=S)Nc3ccc4nc(N5CCN(C)CC5)cc(C)c4c3)CC2)c1 | 18 | 0 | -13 | 0 | 5 | -61*
Cc1c(C)c2ccc(OCc3nn[nH]n3)cc2oc1=O | / | / | / | 12 | / | /
COc1cccc(/C=N/Nc2ncnc3c2[nH]c2ccc(C)cc23)c1OC | 3 | 0 | -7 | -8 | -10 | -34*
Cc1ccc(S(=O)(=O)N2CCCC(C(=O)Nc3ccc(C(=O)O)cc3)C2)cc1Cl (stereo unspecified) | 2 | 0 | -12 | -5 | -2 | -33*
Cc1nc(C(=O)Nc2nc(C(C)(C)C)cs2)nn1-c1ccc(Cl)cc1 | / | / | / | 10 | / | /
NNC(=O)C(O)c1ccccc1 (stereo unspecified) | / | / | / | -1 | / | /
Cc1ccc(-n2nc3c(=O)n(CC(=O)NCc4ccco4)nc(C)c3c2C)cc1 | 2 | -1 | -2 | -5 | 0 | -34*
CC1CCN(C(=O)N2c3ccccc3Sc3ccccc32)CC1 | 3 | 1 | 3 | -3 | 13 | 22
NCC(O)(c1ccc(Cl)cc1)c1ccc(Cl)cc1 | 51* | 18 | -9 | -2 | 24 | -4
CC(=O)c1c(C)[nH]c(C(=O)NCc2ccco2)c1C | 2 | 0 | -8 | -7 | -1 | -64*
COC(=O)c1c(NC(=O)c2cc3ccccc3o2)sc(C)c1C | / | / | / | 1 | / | /
C=CCN=C1N[C@@H](c2ccc(Br)cc2)C(C(=O)OC)=C(C)N1Cc1ccccc1 | 31* | 1 | 0 | -16 | -8 | 22
CSc1ccc(Cn2nnc(C(=O)NCc3ccccc3)c2N)cc1 | 49* | 3 | 7 | -3 | -4 | -4
CC(Oc1ccc(Oc2ccccc2)cc1)C(N)=O (stereo unspecified) | / | / | / | 7 | / | /
Cc1cccc(/N=C/c2c(O)[nH]c3ccccc23)n1 | 33* | 0 | -8 | -4 | -6 | -14
OCC1(Cc2ccccc2F)CCCN(Cc2c(F)ccc(F)c2F)C1 (stereo unspecified) | 0 | 0 | -10 | -7 | 30* | -19
O=C(Nc1nc(-c2ccc3ccccc3c2)cs1)c1cc[n+]([O-])cc1 | / | / | / | 7 | / | /
CN1C(=O)c2cccc3c(Cl)ccc(c23)C1=O | 3 | 0 | 1 | -1 | -2 | 3
COc1ccc(N2CCN(C(=O)CCc3c(C)nc4cc(-c5cccc(F)c5)nn4c3C)CC2)cc1 | 0 | 0 | 0 | 7 | 37* | 21
c1ccc2c(-c3nn4c(C5CCCCC5)nnc4s3)c[nH]c2c1 | / | / | / | 2 | / | /
NC(=O)c1c(NC(=O)C2COc3ccccc3O2)sc2c1CCN(Cc1ccccc1)C2 (stereo unspecified) | 105* | 38* | -1 | -3 | 1 | -25
CCOC(=O)c1ccc(COC(=O)CCc2nc3ccccc3[nH]c2=O)cc1 | / | / | / | 6 | / | /
SMILES | D1 ag | TRHR agonist | D1 potentiator | LDHA block | TRHR enhancer | D1 antag
COc1cccc(-n2c(COc3ccccc3C)nnc2SCC(=O)O)c1 | 0 | -1 | -4 | -8 | 3 | -32*
Cc1ccc(N(CC(=O)NC2CCCC2)C(=O)CCC(=O)Nc2ccccn2)cc1C | -2 | 0 | -1 | -3 | 2 | 12
CCc1ccc(NC(=O)C(=O)NCC(c2cccnc2)N2CCN(C)CC2)cc1 (stereo unspecified) | 53* | 0 | 9 | -5 | 3 | 2
Cn1cnc2c1c(=O)n(CC(=O)Nc1ccccc1Oc1ccccc1Cl)c(=O)n2C | / | / | / | 0 | / | /
COc1ccccc1N1CCN(/N=C\c2ccccc2)CC1 | 6 | 0 | -5 | 0 | 3 | 5
COc1cc(C2CC(=O)Nc3nc(-c4ccccc4)[nH]c(=O)c32)ccc1OCc1cccc(Cl)c1 (stereo unspecified) | / | / | / | 2 | / | /
COC(=O)Nc1c(-c2ccccc2)nc2ccc(Cl)cn12 | -1 | 0 | -1 | -3 | -4 | 5
COc1ccc(S(=O)(=O)N2CCCCCC2)cc1N(C)S(=O)(=O)c1ccccc1 | 11 | 0 | -10 | -8 | -10 | -42*
COc1ccc(C(=O)NNC(=S)NC(=O)/C=C/c2cccs2)cc1 | 3 | -1 | 5 | -3 | 0 | -35*
Cc1ccc(C)c(C(=O)CCC(=O)OCn2nnc3ccccc3c2=O)c1 | 2 | -1 | -4 | -1 | -1 | -64*
Cc1cccc(C2C3=C(COC3=O)Nc3c2c(=O)n(C)c(=O)n3C)c1 (stereo unspecified) | / | / | / | -2 | / | /
CN(C)CCNc1nc2sc3c(c2c(=O)n1Cc1ccccc1)CCCCC3 | 65* | 5 | -5 | 0 | 11 | -23
O=C(OCCCC(F)(F)C(F)(F)F)c1cccc([N+](=O)[O-])c1 | / | / | / | -1 | / | /
CC(C)NC(=O)C(=O)NCCC1CCCC1 | / | / | / | 1 | / | /
COc1cccc(-c2c(C(=O)N/N=C(\C)c3ccco3)nnn2-c2nonc2N)c1 | 47* | 5 | 2 | 2 | 20 | 34
CCOC(=O)N1CCC(NS(=O)(=O)c2cc(Br)cnc2N)CC1 | 2 | 0 | -8 | -2 | 10 | -30*
CC(=O)c1c(C)n(-c2ccc(Cl)cc2)c2ccc(O)cc12 | 3 | 0 | 0 | -3 | 39* | -5
COc1cccc(Nc2nc(-c3ccc4c(c3)CCC(=O)N4)cs2)c1 | / | / | / | -1 | / | /
Cc1ccc(NC(=O)Cn2nc(C)c([N+](=O)[O-])c2C)cc1Cl | 17 | 1 | -13 | -5 | 0 | 0
Cc1c(NC(=O)c2cc(-c3ccc(F)cc3)on2)c(=O)n(-c2ccccc2)n1C | 0 | -1 | -5 | -8 | 1 | -20
CCOC(=O)C1=C(O)/C(=C/c2cn(CC(=O)N3CCCC3)c3ccccc23)SC1=Nc1ccccc1 | 32* | 16 | -4 | -10 | -1 | -9
Cc1cccc(C(=O)NCCn2c(C)cc3ccccc32)c1 | / | / | / | -2 | / | /
Cc1c(Cl)cccc1NC(=S)NCc1ccccc1Cl | 24 | 1 | -6 | -6 | 1 | -22
O=c1c2cc(NC(=S)N3CCC(N4CCCCC4)CC3)ccc2nc2n1CCCCC2 | 3 | 1 | -5 | -2 | -8 | -38*
N#Cc1ccc2[nH]c(CO)c(-c3ccccc3)c2c1 | 5 | 0 | -16 | -3 | -1 | -40*
CC(=O)N(C)C[C@@H]1Oc2ncc(Br)cc2C(=O)N([C@H](C)CO)C[C@@H]1C | / | / | / | -34* | / | /
Cc1cc(S(=O)(=O)N2CCOC23CCN(C(=O)c2cccc(F)c2)CC3)ccc1F | / | / | / | -5 | / | /
N#CC1=C(N)C(C#N)(C#N)C(c2cccnc2)C2CC(c3ccccc3)CC=C12 (stereo unspecified) | 3 | 1 | -2 | 12 | 1 | -9
Cc1ccc(Cl)c(OCCCN(C)Cc2ccccc2)c1 | 7 | 1 | -3 | -15 | 5 | -55*
